According to publication PMC12820563, “FoxP3 forms a head-to-head dimer in vivo and stabilizes its multimerization on adjacent microsatellites”:
The full ranking holds about 16,000 sequences; the median of “rpm ratio (pull-down/input)” is about 0.94, and the highest 2% start at about 1.7. This is one part of a sample in which the highest values are shown more often than they occur.

What follows are sequences tested against T1, MBP-FoxP1dN (Mus musculus, UniProt P58462 326-579) (assay: PD-seq (MBP pull-down with sequencing); 20 mM Tris-HCl pH 7.5, 100 mM NaCl, 1.5 mM MgCl2, 0.4 uM protein, 0.1 uM dsDNA library, 30 min, room temperature, amylose pull-down; high values mean tight binding). Conditions: protein: recombinant; tags: His6-MBP; chain copies: 2; dsDNA, one strand shown.
T1 sequence: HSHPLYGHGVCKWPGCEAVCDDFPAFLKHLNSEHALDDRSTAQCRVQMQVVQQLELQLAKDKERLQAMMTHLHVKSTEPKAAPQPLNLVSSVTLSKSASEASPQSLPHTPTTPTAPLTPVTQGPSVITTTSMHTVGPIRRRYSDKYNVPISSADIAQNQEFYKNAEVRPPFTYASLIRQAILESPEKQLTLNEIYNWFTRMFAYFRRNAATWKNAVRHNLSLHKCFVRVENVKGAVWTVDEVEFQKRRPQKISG
Outline: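 Binding is given as reads-per-million enrichment, pull-down over input, with replicates pooled. The bait was an N-terminus-lacking mouse FoxP3 or FoxP1 fragment with a His6-MBP tag, expressed in E. coli and used at 0.4 µM with 0.1 µM Klenow-filled degenerate double-stranded DNA library for 30 min at room temperature in Tris pH 7.5 buffer with NaCl and MgCl2. Amylose resin pull-down with three washes was followed by proteinase K release, PCR barcoding and Illumina sequencing.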

Sequence | binding signal
GATGATTGTTCTCCCAGCTGATGAATTTTTTGCTTCGAGTAAACAAATTTTCCTAATCTTTCTGTTCAAGCGCCATCTAC | 0.938 RPM ratio (pull-down/input)
GATGATTGTTCTCCCAGCTGATGAATTTTTTACTTCGAGTAAACAAATTTTCCTAATCTTTCTGTTCAAGCGCCATCTAC | 1.05 RPM ratio (pull-down/input)
GATGATTGTTCTCCCAGCTGATGAATTTTTGCAATCGAGTAAACAAATTTTCCTAATCTTTCTGTTCAAGCGCCATCTAC | 1.26 RPM ratio (pull-down/input)
GATGATTGTTCTCCCAGCTGATGAATTCATCTTATCGAGTAAACAAATTTTCCTAATCTTTCTGTTCAAGCGCCATCTAC | 0.961 RPM ratio (pull-down/input)
GATGATTGTTCTCCCAGCTGATGAATTTTCCCTATCGAGTAAACAAATTTTCCTAATCTTTCTGTTCAAGCGCCATCTAC | 0.937 RPM ratio (pull-down/input)
GATGATTGTTCTCCCAGCTGATGAATTGAATTTATCGAGTAAACAAATTTTCCTAATCTTTCTGTTCAAGCGCCATCTAC | 1.05 RPM ratio (pull-down/input)
GATGATTGTTCTCCCAGCTGATGAATTTGATATTTCGAGTAAACAAATTTTCCTAATCTTTCTGTTCAAGCGCCATCTAC | 1.13 RPM ratio (pull-down/input)
GATGATTGTTCTCCCAGCTGATGAATTACGGCCTTCGAGTAAACAAATTTTCCTAATCTTTCTGTTCAAGCGCCATCTAC | 0.977 RPM ratio (pull-down/input)
GATGATTGTTCTCCCAGCTGATGAATTGCGCCATTCGAGTAAACAAATTTTCCTAATCTTTCTGTTCAAGCGCCATCTAC | 1.14 RPM ratio (pull-down/input)
GATGATTGTTCTCCCAGCTGATGAATTTTGTTTATCGAGTAAACAAATTTTCCTAATCTTTCTGTTCAAGCGCCATCTAC | 2.61 RPM ratio (pull-down/input)
GATGATTGTTCTCCCAGCTGATGAATTTATAATATCGAGTAAACAAATTTTCCTAATCTTTCTGTTCAAGCGCCATCTAC | 1.31 RPM ratio (pull-down/input)
GATGATTGTTCTCCCAGCTGATGAATTTTTGATGTCGAGTAAACAAATTTTCCTAATCTTTCTGTTCAAGCGCCATCTAC | 1.3 RPM ratio (pull-down/input)
GATGATTGTTCTCCCAGCTGATGAATTATGATTGTCGAGTAAACAAATTTTCCTAATCTTTCTGTTCAAGCGCCATCTAC | 1.45 RPM ratio (pull-down/input)
GATGATTGTTCTCCCAGCTGATGAATTTTTGTAATCGAGTAAACAAATTTTCCTAATCTTTCTGTTCAAGCGCCATCTAC | 1.78 RPM ratio (pull-down/input)
GATGATTGTTCTCCCAGCTGATGAATTTTGTCTCTCGAGTAAACAAATTTTCCTAATCTTTCTGTTCAAGCGCCATCTAC | 0.968 RPM ratio (pull-down/input)
GATGATTGTTCTCCCAGCTGATGAATTATTGTATTCGAGTAAACAAATTTTCCTAATCTTTCTGTTCAAGCGCCATCTAC | 1.99 RPM ratio (pull-down/input)
GATGATTGTTCTCCCAGCTGATGAATTAGACGGGTCGAGTAAACAAATTTTCCTAATCTTTCTGTTCAAGCGCCATCTAC | 0.832 RPM ratio (pull-down/input)

Sequence | binding signal
GATGATTGTTCTCCCAGCTGATGAATTACTATTTTCGAGTAAACAAATTTTCCTAATCTTTCTGTTCAAGCGCCATCTAC | 2.29 RPM ratio (pull-down/input)
GATGATTGTTCTCCCAGCTGATGAATTGATGCCATCGAGTAAACAAATTTTCCTAATCTTTCTGTTCAAGCGCCATCTAC | 1.39 RPM ratio (pull-down/input)
GATGATTGTTCTCCCAGCTGATGAATTGTATCTTTCGAGTAAACAAATTTTCCTAATCTTTCTGTTCAAGCGCCATCTAC | 1.31 RPM ratio (pull-down/input)
GATGATTGTTCTCCCAGCTGATGAATTCTTAATATCGAGTAAACAAATTTTCCTAATCTTTCTGTTCAAGCGCCATCTAC | 1.08 RPM ratio (pull-down/input)
GATGATTGTTCTCCCAGCTGATGAATTCTTGTATTCGAGTAAACAAATTTTCCTAATCTTTCTGTTCAAGCGCCATCTAC | 1.72 RPM ratio (pull-down/input)
GATGATTGTTCTCCCAGCTGATGAATTGGTGTGGTCGAGTAAACAAATTTTCCTAATCTTTCTGTTCAAGCGCCATCTAC | 1.04 RPM ratio (pull-down/input)
GATGATTGTTCTCCCAGCTGATGAATTTGTTCTGTCGAGTAAACAAATTTTCCTAATCTTTCTGTTCAAGCGCCATCTAC | 1.07 RPM ratio (pull-down/input)
GATGATTGTTCTCCCAGCTGATGAATTGTATACGTCGAGTAAACAAATTTTCCTAATCTTTCTGTTCAAGCGCCATCTAC | 1.82 RPM ratio (pull-down/input)
GATGATTGTTCTCCCAGCTGATGAATTATTGATATCGAGTAAACAAATTTTCCTAATCTTTCTGTTCAAGCGCCATCTAC | 1.53 RPM ratio (pull-down/input)
GATGATTGTTCTCCCAGCTGATGAATTGTTGACCTCGAGTAAACAAATTTTCCTAATCTTTCTGTTCAAGCGCCATCTAC | 1.88 RPM ratio (pull-down/input)
GATGATTGTTCTCCCAGCTGATGAATTCGATCATTCGAGTAAACAAATTTTCCTAATCTTTCTGTTCAAGCGCCATCTAC | 0.949 RPM ratio (pull-down/input)
GATGATTGTTCTCCCAGCTGATGAATTACCCGGTTCGAGTAAACAAATTTTCCTAATCTTTCTGTTCAAGCGCCATCTAC | 0.848 RPM ratio (pull-down/input)
GATGATTGTTCTCCCAGCTGATGAATTGTGTTTTTCGAGTAAACAAATTTTCCTAATCTTTCTGTTCAAGCGCCATCTAC | 2.33 RPM ratio (pull-down/input)
GATGATTGTTCTCCCAGCTGATGAATTAACATAATCGAGTAAACAAATTTTCCTAATCTTTCTGTTCAAGCGCCATCTAC | 1.45 RPM ratio (pull-down/input)
GATGATTGTTCTCCCAGCTGATGAATTCGGACCCTCGAGTAAACAAATTTTCCTAATCTTTCTGTTCAAGCGCCATCTAC | 0.79 RPM ratio (pull-down/input)
GATGATTGTTCTCCCAGCTGATGAATTGGTTGTTTCGAGTAAACAAATTTTCCTAATCTTTCTGTTCAAGCGCCATCTAC | 1.45 RPM ratio (pull-down/input)
GATGATTGTTCTCCCAGCTGATGAATTTTTTTGTTCGAGTAAACAAATTTTCCTAATCTTTCTGTTCAAGCGCCATCTAC | 0.971 RPM ratio (pull-down/input)
